GDH-TPI counter – GDH-TPI coupled enzyme inhibition counter-screen; GDH-TPI coupled enzyme counterscreen, NADH absorbance; inhibition, % at 4.8 µM; 1.2% of 360,000 active
CCHFV vOTU inh – blocks the CCHF virus ovarian tumor domain protease | CCHFV vOTU protease, Pep-AMC fluorescence | inhibition, % at 11.5 µM | 0.55% of 370,000 active
FBA Mtb inh – inhibits M. tuberculosis FBA enzyme; 2.3% of 360,000 active; inhibition, % at 1 µM; P9WQA3; AID 588726; purified M. tuberculosis FBA, fluorescence read-out; in the data active = inhibition above about 27%
Target sequence (P9WQA3 whole entry, looked up): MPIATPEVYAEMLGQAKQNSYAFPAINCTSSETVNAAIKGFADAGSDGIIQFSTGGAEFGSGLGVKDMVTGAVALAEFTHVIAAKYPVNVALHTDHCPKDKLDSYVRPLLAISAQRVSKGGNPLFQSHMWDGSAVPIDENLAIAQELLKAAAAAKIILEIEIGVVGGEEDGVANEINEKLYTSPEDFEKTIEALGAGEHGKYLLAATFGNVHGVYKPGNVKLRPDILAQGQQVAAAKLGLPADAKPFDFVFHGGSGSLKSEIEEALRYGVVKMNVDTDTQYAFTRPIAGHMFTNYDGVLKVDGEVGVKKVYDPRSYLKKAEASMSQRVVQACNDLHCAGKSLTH
Mtb betalactam – beta-lactam sensitization of Mtb H37Rv; 0.27% of 330,000 active; M. tuberculosis H37Rv growth with meropenem, percent inhibition; inhibition, % at 25 µM; call rule not given here;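 note: growth measured after seven days incubation then overnight dye step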
MazF activator – MazEF (E. coli) toxin RNase activation | 0.32% of 350,000 active | FAM/BHQ RNA-DNA oligo cleavage fluorescence, 5 h | activation, % at 20 µM | P0AE70 | AID 504720; in the data active = activation above about 50%
Target sequence (P0AE70 whole entry, looked up): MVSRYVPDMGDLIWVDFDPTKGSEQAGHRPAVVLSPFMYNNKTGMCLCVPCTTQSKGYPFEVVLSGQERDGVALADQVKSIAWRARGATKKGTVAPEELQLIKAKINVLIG
Large screens that a line does not name were inactive. Compounds with a hit are over-represented: about 4% of the library has one in this group of screens. Cut-off read from the data, not from the text of the source, unless noted: active = inhibition above about 30%; inactive = the rest.

COc1ccc(-c2ccc3c(c2)CN(C(=O)C(C)(C)C)Cc2cnnn2-3)cc1	FBA Mtb inh 140 (no result: GDH-TPI counter, Mtb betalactam, MazF activator)
CCOc1ccc(C2Nc3ccccc3NC3=C2C(=O)CC(C)(C)C3)cc1OC (centres undefined)	none
CC(=O)N1CCc2cc(S(=O)(=O)NC3CCN(C(=O)OCc4ccccc4)CC3)ccc21	none (no result: GDH-TPI counter, FBA Mtb inh, Mtb betalactam, MazF activator)
CCC(C(=O)Nc1ccccc1N1CCCC1)c1cccc(Cl)c1 (centres undefined)	none (no result: GDH-TPI counter, FBA Mtb inh, Mtb betalactam, MazF activator)
COc1ccc([N+](=O)[O-])cc1/C=N/NC(=O)Cc1ccccc1	none
Cc1cc(O)cc(O)c1C=NCc1ccco1	GDH-TPI counter 33, MazF activator 90
CC(=O)c1sc(=S)n(-c2ccccc2)c1C	GDH-TPI counter 68
CCCCNC(=O)CCC(=O)Nc1ccc2nc(N3CCC(C)CC3)cc(C)c2c1	FBA Mtb inh 68
CCOc1ccc(-n2c(SCC(=O)c3ccc4ccccc4c3)nnc2-c2ccco2)cc1	none (no result: GDH-TPI counter, FBA Mtb inh, Mtb betalactam, MazF activator)
Cc1c(NS(=O)(=O)c2ccc3c(c2)OCCO3)cccc1-c1nc2cccnc2s1	none
COC(=O)[C@H]1C[C@@]2(N3CCCCC3)c3ccccc3N(S(=O)(=O)c3ccccc3)[C@H]2N1	none (no result: GDH-TPI counter, FBA Mtb inh, Mtb betalactam, MazF activator)
COc1cc2cc(C)c(SCC(=O)N3CCN(C(=O)c4ccco4)CC3)nc2cc1OC	GDH-TPI counter 44
Cn1c(O)c(C=Nc2ccc(Cl)cc2)c(=O)n(C)c1=O	none
COC(=O)[C@]12C[C@H](CC(=O)N3CCN(C(=O)c4ccco4)CC3)C(=O)N(Cc3ccco3)C1=C[C@H](C(C)C)O[C@@H]2C1CC1	none (no result: GDH-TPI counter, FBA Mtb inh, Mtb betalactam, MazF activator)
Cc1cc(C(=O)N/N=C/c2ccc(O)c([N+](=O)[O-])c2)n[nH]1	GDH-TPI counter 43
Cc1ccc2c(c1)c1ncnc(N3CCOCC3)c1n2C	FBA Mtb inh 126
COc1ccc(OC)c(CN2C(=O)COc3ccccc3C2c2nnnn2C2CCCC2)c1 (centres undefined)	none (no result: GDH-TPI counter, FBA Mtb inh, Mtb betalactam, MazF activator)
CC(=O)c1cc(-c2ccccc2)n(CC(=O)NCc2ccc(F)cc2)c1C	none (no result: GDH-TPI counter, FBA Mtb inh, Mtb betalactam, MazF activator)
COC(=O)c1cc(-c2cccc(OC(F)(F)F)c2)c(=O)n2c1CCC2	none (no result: GDH-TPI counter, FBA Mtb inh, Mtb betalactam, MazF activator)
c1ccc2nc3c(nc2c1)OCC1CCCCN31 (centres undefined)	FBA Mtb inh 150
O=C(N/N=C/c1cccc2ccccc12)c1cccnc1	none
CCN(c1ccc(C)cc1)S(=O)(=O)c1nnc(NC(=O)c2ccco2)s1	GDH-TPI counter 41
CC(=O)Nc1cccc(-c2nc3ccc(NC(C)=O)cc3[nH]2)c1	FBA Mtb inh active
COC(=O)C(=N/Nc1ccccc1C(=O)OC)/C(C)=N/O	GDH-TPI counter 44.2
CC(NCc1ccco1)C(=O)N1CCOCC1 (centres undefined)	none (no result: GDH-TPI counter, FBA Mtb inh, Mtb betalactam, MazF activator)
O=S(=O)(Nc1ccc(-c2nc3cccnc3s2)cc1)c1ccccc1F	GDH-TPI counter 62, FBA Mtb inh active
COc1ccc2ccccc2c1C=Nn1c(-c2n[nH]c3c2CCC3)n[nH]c1=S	none (no result: GDH-TPI counter, FBA Mtb inh, Mtb betalactam, MazF activator)
Cc1ccc(C)c(S(=O)(=O)NCC(=O)Nc2sc3c(c2C(N)=O)CCC(C)C3)c1 (centres undefined)	MazF activator 56
COc1ccc(/C=N/NC(=O)c2cccnc2)c(C(=O)O)c1OC	GDH-TPI counter 32
COc1ccc(/C(O)=C2/C(=O)C(=O)N(Cc3cccnc3)C2c2ccncc2)cc1F (centres undefined)	none
CCn1cc(C(=O)NCc2cccc(F)c2)c(=O)c2cc(F)c(N3CCN(C(=O)c4ccco4)CC3)cc21	FBA Mtb inh 38
COc1ccc(CNc2nc(-c3ccccc3)nc3ccccc23)cc1OC	CCHFV vOTU inh 32
COc1ccc(Nc2nc3cc(C)ccc3cc2C#N)c(OC)c1	MazF activator 62.2
COc1ccc(NS(=O)(=O)c2ccc3oc(=O)c4[nH]c(=O)c(=O)n(C)c4c3c2)cc1	GDH-TPI counter 34
Cc1cc(OC(C)C(=O)NCC2CCC(C(=O)O)CC2)c2c(C)c(Cc3ccccc3)c(=O)oc2c1 (centres undefined)	none
CC(C)CNC(=O)c1coc(=O)c(Br)c1	none
COc1ccc(CCn2c(=N)c(S(=O)(=O)c3ccc(C)cc3)cc3c(=O)n4ccccc4nc32)cc1	none
Cc1cc(C)c[n+](-c2[nH]c(=O)sc2/C=N/N=C(\[O-])c2cccnc2)c1	GDH-TPI counter 35
CN(Cc1ccccc1)C(=O)OCc1cn(Cc2cccc(F)c2)nn1	none (no result: GDH-TPI counter, FBA Mtb inh, Mtb betalactam, MazF activator)
CC(C)(C)OC(=O)NCc1cc(F)ccc1/C=C/S(=O)(=O)NCc1ccccc1	none (no result: GDH-TPI counter, FBA Mtb inh, Mtb betalactam, MazF activator)
CCCOC(=S)NC(=O)c1sc2ccccc2c1Cl	none

Screens as filed in PubChem.
